BaF3 tox: parental Ba/F3 viability inhibition as JAK2V617F counter-screen | AID 1486 | inhibition, % at 5.6 µM | CellTiter-Glo ATP luminescence | 220,000 tested, 1.1% active;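 active = inhibition above a per-campaign cutoff, the mean inhibition of all tested compounds plus 3 SD, cut at about 27% in these data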;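 also: 0% = DMSO wells and 100% = JAK Inhibitor I control wells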
IEC-6 cytotox: kills IEC-6 intestinal cells in KLF5 counter-screen; inhibition, % at 5 µM; 290,000 tested, 0.78% active; AID 1825; IEC-6 cytotoxicity, luminescence viability; in the data active = inhibition above about 22%;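 also: 0% = plate median of test compound wells and 100% = cytotoxic reference compound wells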
aSyn UTR inh: MLPCN primary screen, SNCA 5' untranslated region; alpha-synuclein 5'UTR reporter, inhibitor activity; inhibition, % (tested at 7.5 µM); 300,000 tested, 0.82% active; in the data active = inhibition above about 60%;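 also: H4 neuroglioblastoma cells stably carrying SNCA 5'UTR luciferase fusion; 0% = DMSO wells and 100% = positive control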
KLF5 inhibitor: inhibitors of KLF5 expression | DLD-1 KLF5 promoter-luciferase reporter, luminescence | inhibition, % at 5 µM | 290,000 tested, 0.23% active;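 active = inhibition above a per-plate limit of that plate's mean compound inhibition plus 3 SD, cut at about 60% in these data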;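 also: 0% = DMSO wells and 100% = LY294002 at 200 µM; higher means less KLF5 promoter-driven luciferase light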
Ba/F3 V617F tox: reduce viability of Ba/F3 cells dependent on JAK2V617F. 220,000 tested, 1.1% active. AID 1446. Ba/F3 EpoR-JAK2V617F viability, ATP luminescence. inhibition, % at 5.6 µM;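 active = inhibition above the campaign mean plus 3 SD over all tested compounds, cut at about 24% in these data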;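 also: cytokine-independent growth of Ba/F3 cells driven by EpoR plus mutant JAK2; 0% = DMSO-treated cells and 100% = JAK inhibitor I control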
APP transl inh: APP translation inhibition; 190,000 tested, 0.82% active; inhibition, % at 2 µM; SH-SY5Y APP 5'UTR-luciferase reporter, luminescence;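 active = inhibition above a set limit, derived from the sample mean plus 3 SD, cut at about 45% in these data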
* hit, by the source's call. A selection: hits, their analogues and other compounds. The true share with any hit is near 2.2%.

For O=C(COc1ccc2c3c(c(=O)oc2c1)CCCC3)N1C[C@H]2C[C@@H](C1)c1cccc(=O)n1C2 the results were IEC-6 cytotox 3, aSyn UTR inh -10 and KLF5 inhibitor 9.
CCCCn1c(=N)n(CC(O)COc2cccc(C)c2)c2ccccc21 (centres undefined) was read as BaF3 tox 40*, IEC-6 cytotox 7, aSyn UTR inh 0, KLF5 inhibitor 13, Ba/F3 V617F tox 17 and APP transl inh -5.
Screening O=C(COc1ccc(Br)cc1)Nc1ccccc1C(=O)NC1CC1 returned aSyn UTR inh -2.
For COc1cc(/C=N/O)ccc1Oc1cnccn1 the results were IEC-6 cytotox 2, aSyn UTR inh 16 and KLF5 inhibitor -28.
O=C(NCCO)c1cccc(S(=O)(=O)N2CCCCC2)c1 was read as BaF3 tox 94*, IEC-6 cytotox -5, aSyn UTR inh 4, KLF5 inhibitor -21, Ba/F3 V617F tox 1 and APP transl inh -1.
Screening Cc1ccccc1N=C/C=C1\N(C)c2ccccc2C1(C)C returned BaF3 tox 48*, IEC-6 cytotox -1, aSyn UTR inh -18, KLF5 inhibitor -18, Ba/F3 V617F tox 1 and APP transl inh -14.
Screening COCCNc1c2c(nc3c(-c4ccccc4)c(C)nn13)CCCC2 returned BaF3 tox 8, IEC-6 cytotox -2, aSyn UTR inh 37, KLF5 inhibitor -11, Ba/F3 V617F tox 1 and APP transl inh 11.
For CCOC(=O)C1CCN(Cc2ccc(O)c3ncccc23)CC1 the results were BaF3 tox 50*, IEC-6 cytotox 1, aSyn UTR inh 31, KLF5 inhibitor 1, Ba/F3 V617F tox 82* and APP transl inh 41.
COc1ccc(Br)cc1CNC(=O)CN1C(=O)C(c2ccccc2)Oc2cccnc21 (centres undefined) was read as IEC-6 cytotox -2, aSyn UTR inh 1 and KLF5 inhibitor 17.
`CC(=O)c1cn(CC(=O)Nc2ccccc2Cl)c2ccccc12` gave IEC-6 cytotox 8, aSyn UTR inh 13 and KLF5 inhibitor -13.
CN1/C(=C\C(=S)NC(=O)c2cccc(Br)c2)C(C)(C)c2ccccc21 was read as BaF3 tox 64*, IEC-6 cytotox 1, aSyn UTR inh -14, KLF5 inhibitor 7, Ba/F3 V617F tox 59* and APP transl inh -10.
O=C(CC1C(=O)NCCN1Cc1ccccc1C(F)(F)F)NCCc1ccccn1 (centres undefined) was read as BaF3 tox 80*, IEC-6 cytotox 8, aSyn UTR inh -15, KLF5 inhibitor -13, Ba/F3 V617F tox 1 and APP transl inh 14.
Screening CCS(=O)(=O)c1ccc(OC)c(N=Nc2ccc(O)c3ncccc23)c1 returned BaF3 tox 7, IEC-6 cytotox -7, aSyn UTR inh 66*, KLF5 inhibitor -10, Ba/F3 V617F tox 2 and APP transl inh 67*.
`C=CCNC(=S)N/N=C(\C)c1ccccn1` gave BaF3 tox 91*, IEC-6 cytotox 91*, aSyn UTR inh 86*, KLF5 inhibitor 54, Ba/F3 V617F tox 98* and APP transl inh 93*.
`COc1cc(/C=C(\C#N)c2[nH]nc(N)c2C#N)cc(OC)c1O` gave BaF3 tox 6, IEC-6 cytotox 3, aSyn UTR inh 21, KLF5 inhibitor -9, Ba/F3 V617F tox -1 and APP transl inh 49*.
For CC(=O)Oc1ccc(N2C(=O)c3cccc4c([N+](=O)[O-])ccc(c34)C2=O)cc1 the results were IEC-6 cytotox 7, aSyn UTR inh 15 and KLF5 inhibitor -42.
For Cc1cc(N/N=C/c2ccc(O)c(C)c2O)nc(-c2ccccc2O)n1 the results were BaF3 tox 7, IEC-6 cytotox 10, aSyn UTR inh 87*, KLF5 inhibitor -30, Ba/F3 V617F tox 1 and APP transl inh 43.
For Cc1cnc(C(=O)NC2CCSc3ccccc32)cn1 (centres undefined) the results were IEC-6 cytotox -2, aSyn UTR inh -8 and KLF5 inhibitor -4.
`O=[N+]([O-])c1ccc(/C=N/Nc2ncccc2[N+](=O)[O-])s1` gave aSyn UTR inh -9.
Screening NC(=O)c1ccc(N2CCN(S(=O)(=O)c3ccccc3)CC2)c([N+](=O)[O-])c1 returned BaF3 tox 38*, IEC-6 cytotox 11, aSyn UTR inh 0, KLF5 inhibitor -28, Ba/F3 V617F tox 36* and APP transl inh 12.
Screening Cc1cc(C)c(C)c(S(=O)(=O)NCCCN2CCOCC2)c1C returned BaF3 tox 90*, IEC-6 cytotox 4, aSyn UTR inh -17, KLF5 inhibitor -21, Ba/F3 V617F tox 4 and APP transl inh 11.
`Cc1ccc(C(=O)CSc2nc3ccccc3c(=O)[nH]2)cc1C` gave BaF3 tox 1, IEC-6 cytotox 21, aSyn UTR inh -7, KLF5 inhibitor -10, Ba/F3 V617F tox -2 and APP transl inh -24.
Screening COc1cc(C(=O)N/N=C/c2cn(Cc3cccc(F)c3)c3ccccc23)ccc1O returned IEC-6 cytotox 2, aSyn UTR inh 62* and KLF5 inhibitor -13.
`CN1CC[C@@]2([C@@]34CCN(C)C3Nc3ccccc34)c3ccccc3NC12` (some centres undefined) gave aSyn UTR inh 11.
`O=C(N/N=C/c1cc(Br)c(Br)s1)c1ccncc1` gave BaF3 tox 11, IEC-6 cytotox 0, aSyn UTR inh 84*, KLF5 inhibitor -22, Ba/F3 V617F tox 1 and APP transl inh -7.
COc1cccc(C(=O)Nc2nnc(SCC(=O)NC3CCCC3)s2)c1 was read as IEC-6 cytotox 1, aSyn UTR inh -45 and KLF5 inhibitor -40.
Screening CC(C)CNc1nc(Oc2ccc(=O)[nH]n2)nc(N2CCOCC2)n1 returned BaF3 tox 7, IEC-6 cytotox 1, aSyn UTR inh -12, KLF5 inhibitor -25, Ba/F3 V617F tox 2 and APP transl inh -13.
COc1ccc(N(CC(=O)Nc2ccc(OC)cc2OC)S(=O)(=O)c2ccccc2)cc1 was read as BaF3 tox 2, IEC-6 cytotox 4, aSyn UTR inh -9, KLF5 inhibitor -10, Ba/F3 V617F tox -6 and APP transl inh -21.
`CCCCn1c2c(c(=N)c3c1CCC3)CCC2` gave BaF3 tox 63*, IEC-6 cytotox 5, KLF5 inhibitor 22, Ba/F3 V617F tox 73* and APP transl inh 0.
For CCOC(=O)c1sc(Nc2nc(C)cc(OC)n2)nc1C the results were BaF3 tox 10, IEC-6 cytotox 6, aSyn UTR inh -25, KLF5 inhibitor -20, Ba/F3 V617F tox 5 and APP transl inh -6.
